{"source": "the supplement of paper PMC7057948", "about": "“A genome-wide approach for identification and characterisation of metabolite-inducible systems” (Nature Communications, 2020)", "data": [{"system": "HpdR/P_H16_RS18295 3-hydroxypropanoate biosensor (pEH010)", "assay": "relative induction of RFP reporter vs primary effector; higher = stronger activation", "details": "inducer concentration 5 mM; 6 h; Cupriavidus necator H16; minimal medium + 0.4% gluconate", "procedure": "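Orthogonality screen of 21 primary inducers against 21 transcription factor/inducible promoter–mRFP biosensors in C. necator H16 in minimal medium, robotic 96-well format, 5 mM inducer, 30 °C. OD-normalised RFP fluorescence was read 6 h later and expressed as relative induction (%) = 100 × (FL compound − FL uninduced)/(FL primary inducer − FL uninduced); mean of n=4. Cognate pairs (100% by definition) omitted.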", "units": {"relative induction of RFP reporter": "%"}, "values": [{"compound": "O=C(O)c1ccc(O)c(O)c1", "note": "[3,4-dihydroxybenzoate]", "relative induction of RFP reporter": -0.0358}, {"compound": "OC1OC[C@H](O)[C@H](O)[C@H]1O", "note": "(mixture of isomers) [L-arabinose]", "relative induction of RFP reporter": 0.017}, {"compound": "N[C@@H](Cc1ccccc1)C(=O)O", "note": "[L-phenylalanine]", "relative induction of RFP reporter": -0.399}, {"compound": "O=c1[nH]c(=O)c2nc[nH]c2[nH]1", "note": "[xanthine]", "relative induction of RFP reporter": 0.1}, {"compound": "C=C(CC(=O)O)C(=O)O", "note": "[itaconate]", "relative induction of RFP reporter": -0.14}, {"compound": "O=C(O)C(=O)c1ccccc1", "note": "[phenylglyoxylate]", "relative induction of RFP reporter": -0.296}, {"compound": "O=C(O)C1CCCCC1", "note": "[cyclohexane-1-carboxylate]", "relative induction of RFP reporter": -0.461}, {"compound": "NCCC(=O)O", "note": "[β-alanine]", "relative induction of RFP reporter": 0.231}, {"compound": "O=C(O)CS(=O)(=O)O", "note": "[sulfonatoacetate]", "relative induction of RFP reporter": -0.0436}, {"compound": "CC(=O)C(C)O", "note": "(stereo unspecified) [acetoin]", "relative induction of RFP reporter": -0.347}, {"compound": "Nc1ccccc1C(=O)C[C@H](N)C(=O)O", "note": "[L-kynurenine]", "relative induction of RFP reporter": -0.129}, {"compound": "O=C(O)c1ccccc1", "note": "[benzoate]", "relative induction of RFP reporter": -0.293}, {"compound": "O=C(O)C(O)C(O)C(=O)O", "note": "(stereo unspecified) [tartrate]", "relative induction of RFP reporter": -0.0938}, {"compound": "O=CO", "note": "[formate]", "relative induction of RFP reporter": 0.0754}, {"compound": "N[C@@H](Cc1ccc(O)cc1)C(=O)O", "note": "[L-tyrosine]", "relative induction of RFP reporter": -0.292}, {"compound": "O=C(O)c1ccccc1O", "note": "[salicylate]", "relative induction of RFP reporter": 0.195}]}]}
